Values joined by “and” are separate entries in the source; they are usually repeats but may differ in a detail not shown here. Equal entries are not always repeated. About 3,300 (0.97%) of roughly 340,000 compounds were called active. Another 9% or so got no clear call; they are omitted. The call rests on the fitted dose curve; in most records, active means well fitted inhibition curve with a large enough effect; inconclusive means small, poorly fitted or top-dose-only effect, or effect the other way; inactive means flat fitted curve, though single readings scatter. Some of the results follow.
Experiment: qHTS Assay for Modulators of miRNAs and/or Inhibitors of miR-21; further: nearly all actives have a fitted effect of over 55% in size
Settings: HeLa miR-21-FLuc reporter, luciferase luminescence, 48 h; actives lower the signal
Description: MLSCN Grant: 1 R21 NS059478-01 Assay Provider: Qihong Huang, The Wistar Institute NCGC Assay Overview: MicroRNAs (miRNAs) are endogenously encoded small (~20-25 nucleotides), nonprotein-coding RNAs that are involved in post-transcriptional repression of target messenger RNAs (mRNAs) (Le and Hannon, 2004). Estimated to be involved in the regulation of 30% of all protein-coding mRNAs (Filipowicz et al., 2008), miRNAs play a significant role in many biological processes including cellular differentiation and tissue development (Ghildiyal and Zamore, 2009).
NCGC Assay Protocol Summary: Reagents: HeLa cells stably expressing firefly luciferase (FLuc) under the control of a CMV promoter (upstream) and a miR-21 binding sequence directly downstream of the gene. These cells endogenously express miR-21. Control compounds used were compound C3 (provided by collaborator), N6-phenyladenosine (MP Biomedicals, 0215379625), and DMSO. Assay Summary: 6uL of HeLa miR-21-FLuc cells in assay buffer (DMEM, Invitrogen #21063-029; 10% FBS, HyClone #SH30071.03) were dispensed at 2000cells/well (3.3 x 10^5 cells/mL) into Greiner solid-white TC-treated 1536-well plates using a Multidrop Combi (Thermo Fisher Scientific). Plates were incubated for one hour at 37 degree Celsius, 95% humidity, 5% CO2. These assay plates were then treated with 23nL of compound or DMSO using a Kalypsys pin tool, which allows for delivery of a 24-point titration of each compound to the assay plate, with a final compound concentration ranging from approximately 40uM to 5pM. Assay plates were then incubated for 48 hours. After incubation, plates were allowed to come to RT for one hour prior to delivery of 3uL of 3X luciferase detection reagent. After a 15 minute incubation to allow for cell lysis, luciferase activity was measured using a ViewLux CCD imager (PerkinElmer), with an average exposure time of 2-12 seconds. Keywords: NIH Roadmap, MLPCN, MLSMR, qHTS, miR-21, microRNA, firefly luciferase, FLuc.
Potency means the concentration at half of the fitted maximal effect.

Potency, active:
O=C(NNc1nc2cc3c(cc2s1)OCO3)c1ccccc1 13.1 µM
CNc1nn(-c2cccc(Cl)c2)nc1N 4.47 µM
O=C(Cc1c(Cl)cccc1Cl)OCc1ccccn1 18.5 µM
COc1cc(C(C)=O)ccc1Oc1ncnc2c1cnn2-c1ccc(F)cc1 4.14 µM
Cc1c(/C=C/C(=O)c2cccs2)cnn1C 14.7 µM
c1ccc(NCC2OCc3ccccc3CO2)cc1 4.65 µM
COc1ccc(C(=O)NCCOc2ccccc2Cl)c(OC)c1OC 5.85 µM
CCCc1cc(C(=O)Nc2cc(C)ccc2O)no1 3.69 µM
O=C(CNC(=O)c1ccccc1F)N/N=C/c1ccc2c(c1)OCO2 18.5 µM
CC(C)(C)c1ccc(/C=N/NC(=O)C2CCCC2)cc1 16.5 µM
Clc1cccc(Cl)c1C1=NOC(c2nnc(-c3ccccc3)o2)C1 (stereo unspecified) 13.1 µM
C=C(C)CNC(=O)CCc1nnc(Cc2cccc(C(F)(F)F)c2)o1 11.7 µM
CCOc1ncccc1C(=O)OCC(=O)c1cc(C)n(Cc2ccco2)c1C 2.07 µM
CCC(N=c1cc(-c2ccc(OC)cc2)oc2ccc(C)cc12)C(=O)O (stereo unspecified) 0.293 µM
CCCSc1nsc(NC(=O)CC)n1 0.521 µM
Cc1ccc(-n2nnc(-c3ccnc4ccccc34)n2)cc1 1.85 µM
O=C(NC1CCCCCC1)c1cc2c(=O)n3ccccc3nc2s1 10.4 µM
Cc1ccc(Oc2ncnc3sccc23)cc1 14.7 µM
Cc1ccc2nc(-c3ccc(NC(=S)NC(=O)C(C)C)cc3)sc2c1 0.927 µM
COCC(=O)n1nc(-c2ccco2)nc1NCc1ccccc1Cl 16.5 µM
O=C(N/N=C/c1ccc(Br)s1)c1ccco1 14.7 µM
COc1ccc(-c2cc(=Nc3ccc(C(=O)O)cc3)c3cc(C)ccc3o2)cc1 2.07 µM
Cc1cc(C)cc(Nc2ccc(C(=O)O)cc2N)c1 18.5 µM
CNc1cccc2c1C(=O)c1ccccc1C2=O 11.7 µM
Cc1nc2ccc(NC(=O)c3ccco3)cc2s1 7.36 µM
COc1ccccc1C(=O)Nc1ccc2c(c1)OCO2 9.27 µM
Cc1ccc(NC(=O)CCOc2ccccc2)cc1 5.85 µM and 8.26 µM
CC(C)C1COC(c2cccc3ccccc23)=N1 (stereo unspecified) 6.56 µM
CCN(C(=O)c1cc2c(=O)n3ccccc3nc2n1C)C1CCCCC1 11.7 µM
Nc1nn2cc(-c3ccccc3)nc2c2ccccc12 0.521 µM
CCOc1ccc(NC(=O)Cc2ccccc2)cc1 2.61 µM
COC(=O)Nc1ccc(OCc2ccccc2)cc1 5.21 µM
CN(C)c1ccc(CNc2nc(-c3ccco3)nn2S(C)(=O)=O)cc1 7.36 µM
Cc1nc2ccccc2nc(C)c1=NOCc1ccc(Cl)cc1Cl 16.5 µM
c1ccc(Cc2nnc3sc(-c4ccc5c(c4)OCCO5)nn23)cc1 14.7 µM
COc1ccc(NC(=S)c2ccccc2)cc1 6.56 µM
COCCNC(=O)c1cc2oc3ccccc3c2n1C 14.7 µM
Cc1ccc(-n2nnc(-c3cccnc3Cl)n2)cc1 0.521 µM
Nc1cc(N)nc(SCCOc2ccccc2)n1 11.7 µM
Cc1cccc(NC(=O)c2cc3ccccc3oc2=O)c1 0.329 µM
Cc1sc(NC(=O)c2ccccc2)c(C#N)c1-c1ccccc1 0.826 µM
c1ccc(-c2cc(-c3ccccc3)[nH]n2)cc1 1.65 µM
COc1ccccc1N1CCN(C(=O)c2nc(-c3ccc(C)cc3)n3c2CCCCC3)CC1 1.47 µM
Cc1cc(SCCOc2ccccc2)nc(N)n1 16.5 µM
N/C(Cc1ccc([N+](=O)[O-])cc1)=N\OC(=O)c1ccccc1F 16.5 µM
CC(=O)Nc1ccc(-c2nc3ccc(NC(C)=O)cc3o2)cc1 3.69 µM
CC(=O)Nc1nnc(COc2ccc(Cl)cc2)s1 3.29 µM
Nc1nnc(COc2ccc(Br)cc2Br)s1 5.21 µM
O=C(NC(=S)NC1CCCCCC1)c1cncc(Br)c1 9.27 µM
O=C(NC(=S)Nc1ccc2c(c1)C(=O)c1ccccc1C2=O)c1ccc(F)cc1 2.93 µM
Cc1cn2c(=O)cc(COC(=O)c3cccc(NC(=O)COc4ccccc4Cl)c3)nc2s1 0.329 µM
CCCCOC(=O)Oc1ccc2c(=O)c(Oc3cccc(C)c3)coc2c1 18.5 µM
CCCNC(=O)c1cc(-c2ccco2)on1 3.69 µM
O=C(O)c1cc(N/N=C/c2cccnc2)ccc1Cl 14.7 µM
COc1ccc(-c2nc3c4ccccc4[nH]c(=O)n3n2)cc1 3.69 µM
COc1cccc(C(=O)Nc2ccc3c(c2)OCO3)c1OC 2.07 µM
COc1ccc(C(=O)Nc2nc3ccccc3[nH]2)cc1OC 1.85 µM
CC(C)c1ccc(CNc2nc(-c3ccco3)nn2C(=O)c2ccc([N+](=O)[O-])cc2)cc1 2.07 µM
Cc1ccc(-c2noc(-c3ccccc3F)n2)cc1 1.47 µM
CCOC(=O)c1cccc(COC(=O)c2cccc(-c3nnc(-c4ccccc4)o3)c2)c1 5.85 µM
O=C(O)c1cccc(N/N=C/c2cccnc2)c1 2.93 µM
Cc1cccc(NC(=O)c2sc3nc(N)c(C#N)cc3c2N)c1 4.14 µM
C/C(=N\Nc1nc2ccccc2s1)c1ccc2c(c1)OCO2 10.4 µM
CN(Cc1nc(-c2cccc(Cl)c2)no1)C1CCOCC1 7.36 µM
CN(C)c1ccc(/C=N/N=C/c2ccccc2O)cc1 2.61 µM
O=C(O)c1cnn(-c2nc(-c3ccc(Br)cc3)cs2)c1C(F)(F)F 11.7 µM
COc1cc(SC)ccc1C(=O)NCCOc1ccccc1Cl 2.93 µM
Cc1ccc(/C=N/NC(=S)N2CCOCC2)cc1 13.1 µM
O=C(Nc1ccc2oc(-c3cccnc3)nc2c1)c1ccco1 11.7 µM
Cc1cc(C=C2C(=O)c3ccccc3C2=O)c(C)n1C 18.5 µM
O=C1c2ccccc2C(=O)c2cc(NC(=O)C3CC3)ccc21 0.736 µM
O=C(O)c1cccc(N/N=C/c2cccs2)c1 0.0826 µM
COCc1ccc(C(=O)N(C)CC2CCCN(CCc3ccc(OC)cc3)C2)o1 (stereo unspecified) 11.7 µM
COc1ccc(C2CC(C)(c3ccc(OC)cc3)Nc3ccccc3N2)cc1 (stereo unspecified) 7.36 µM
Cc1nnc(SCc2nc3ccccc3s2)n1-c1ccccc1 16.5 µM
COc1ccc(C2=NN(S(C)(=O)=O)C(c3ccc4nccnc4c3)C2)cc1 (stereo unspecified) 7.36 µM
CCc1ccc(C(=O)Nc2ccc3nc(C)ccc3c2)cc1 3.29 µM
Cc1ccc(/C=C(\C#N)C(=O)Nc2ccc(Br)cc2)o1 0.656 µM
COC(=O)c1ccc(N2CCC(C)CC2)c(N)c1 4.14 µM
Cc1cccc(C)c1Nc1nnc(SCc2nc3ccccc3s2)s1 4.65 µM
O=c1c(-c2ccccc2)coc2cc(O)ccc12 1.85 µM
O=C(/C=C/c1ccco1)Nc1ccc(N2CCCC2)cc1 1.65 µM
CSc1ccccc1OCc1cc(C(=O)N(C)Cc2nonc2C)no1 8.26 µM
CCn1c(O)c(N=Nc2ccc3ccccc3n2)c2ccccc21 1.04 µM
O=C(NC1CCCCC1)c1cc(-c2ccc(O)cc2)on1 2.93 µM
O=C(NCc1ccccc1)c1cccc(COc2cc(Cl)ccc2Cl)c1 7.36 µM
N#Cc1c(-n2ncnc2-c2ccc(F)cc2)sc2c1CCCCC2 3.69 µM
CC(=O)Nc1ccc(N=Nc2ccccc2)cc1 1.65 µM
CCC(C)C(=O)N1CCc2cc(-c3csc(N)n3)ccc21 (stereo unspecified) 1.65 µM
Cc1ccc2nc(CNC(=O)c3ccccc3)[nH]c2c1 6.56 µM
CCn1c(C)cc(C=C2C(=O)c3ccccc3C2=O)c1C 13.1 µM
Cc1nc(NC(=S)NC(=O)c2cccs2)ccc1Br 14.7 µM
COc1cccc(/C=N/Nc2nc3ccccc3[nH]2)c1OC 2.93 µM
COc1cccc(N=Nc2c(N)[nH][nH]c2=O)c1 7.36 µM
COc1ccc(C2CC(=O)N(C)c3ccccc3S2)cc1OC (stereo unspecified) 18.5 µM
NC(=O)c1sc2nc(-c3ccco3)ccc2c1N 14.7 µM
Cc1cc(C(=O)N/N=C/c2ccccc2)c(C)o1 6.56 µM
Cc1cc(C)n2cc(COc3ccc4ccccc4c3)nc2n1 1.17 µM
CN(C)c1ncnc2sc(-c3ccccc3)cc12 14.7 µM
O=C(N/N=C1\CCCCc2ccccc21)c1ccccn1 5.85 µM
COc1ccc2ccccc2c1/C=N/Nc1cccc(C(=O)O)c1 6.56 µM
COCC1CCN(C(=O)c2cc(COc3cc(C)c(Cl)c(C)c3)on2)C1 (stereo unspecified) 13.1 µM
Brc1c(CSc2nnc(-c3ccco3)o2)nc2ccccn12 11.7 µM
Fc1cccc(/C=N/Nc2ncnc3nc[nH]c23)c1 1.65 µM
COc1ccc(C(=O)/C=C/Nc2ccc(C)cn2)cc1OC 1.65 µM
O=C(O)c1cccc(N/N=C/c2ccc(F)c(F)c2)c1 0.233 µM

Source: PubChem BioAssay AID2289 (National Center for Advancing Translational Sciences (NCATS), 2010)
